“And” between values parts separate entries of the source, which are not always exact repeats. Equal values may be shown once. Inconclusive results are not listed. The source made the active and inactive calls. Unless noted, calls follow the shape of the dose curve; as a rule, active = well fitted curve in the direction sought with a large enough effect; inconclusive = small, poorly fitted or top-dose-only effect, or another doubt; inactive = no such curve, though single readings can be large; an effect the other way counts as inactive or inconclusive.
Tests used:
[1] = AP1 Signaling Pathway (AID 357; active = well fitted curve in either direction with a large enough effect, not every such curve was filed as active;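 also: ME-180 reporter cells stimulated with EGF at its EC50 level; % is scaled to controls: 0 for no effect and ±100 for the full control effect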)
Summary of the method: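 Beta-lactamase reporter under AP-1 response element, ME-180 background. Stimulus: EC50 EGF. Compound exposure 5 h, 37 °C. Detection: CCF4, 2.5 h RT, 460/530 nm. Values: AC50 from titration.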

[2] = biological target: Cytochrome P450 1A2 (Homo sapiens) (UniProt P05177); test: p450-cyp1a2 (AID 410; calls by dose curve; also: potency is read from the fitted curve at half-maximal effect)
Chain of Cytochrome P450 1A2 (Homo sapiens) (P05177 whole entry, looked up): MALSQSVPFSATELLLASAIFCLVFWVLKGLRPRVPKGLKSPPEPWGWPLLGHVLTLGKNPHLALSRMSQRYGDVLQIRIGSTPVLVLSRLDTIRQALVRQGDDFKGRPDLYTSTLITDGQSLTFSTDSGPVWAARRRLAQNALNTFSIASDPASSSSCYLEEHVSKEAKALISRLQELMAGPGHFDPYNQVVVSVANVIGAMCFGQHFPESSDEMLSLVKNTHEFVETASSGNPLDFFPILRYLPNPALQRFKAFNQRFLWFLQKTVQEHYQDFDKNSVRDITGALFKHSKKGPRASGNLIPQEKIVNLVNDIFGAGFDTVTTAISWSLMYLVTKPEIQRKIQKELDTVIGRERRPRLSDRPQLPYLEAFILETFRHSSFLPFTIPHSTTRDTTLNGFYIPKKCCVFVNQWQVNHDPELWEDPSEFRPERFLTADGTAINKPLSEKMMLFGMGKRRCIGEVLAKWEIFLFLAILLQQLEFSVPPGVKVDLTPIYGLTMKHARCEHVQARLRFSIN
Summary of the method: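 O-Demethylation of luciferin 6' methyl ether by human CYP1A2 is monitored as luciferase luminescence. Substrate sits at Km (100uM); enzyme is 20nM. Values are scaled to 57 uM furafylline as maximal inhibition.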

[3] = NFAT Signaling Pathway (AID 444; active = well fitted curve in either direction with a large enough effect, not every such curve was filed as active;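 also: carbachol stimulus at about its EC50 of 1 µM final; % is scaled to controls: 0 for no effect and ±100 for the full control effect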); conditions: Jurkat NFAT-bla M1, carbachol, beta-lactamase ratio, 5 h
Summary of the method: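 Jurkat cells carrying an NFAT-driven β-lactamase reporter and co-transfected muscarinic M1 receptor were treated with compound plus carbachol (1 uM final, an EC50 level) for 5 h at 37 °C. CCF4 loading followed for 1 h at RT; 460/530 nm ratio gave %activity.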

[4] = biological target: Glucocorticoid receptor (Homo sapiens) (UniProt P04150); test: GR-GFP Redistribution (AID 450;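 active = compounds whose dose series gives a full or clear partial fitted curve of increased nuclear translocation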; also: potency is read from the fitted curve at half-maximal effect); conditions: U2OS GR-GFP nuclear translocation, laser cytometry, 2 h
Chain of Glucocorticoid receptor (Homo sapiens) (P04150 whole entry, looked up): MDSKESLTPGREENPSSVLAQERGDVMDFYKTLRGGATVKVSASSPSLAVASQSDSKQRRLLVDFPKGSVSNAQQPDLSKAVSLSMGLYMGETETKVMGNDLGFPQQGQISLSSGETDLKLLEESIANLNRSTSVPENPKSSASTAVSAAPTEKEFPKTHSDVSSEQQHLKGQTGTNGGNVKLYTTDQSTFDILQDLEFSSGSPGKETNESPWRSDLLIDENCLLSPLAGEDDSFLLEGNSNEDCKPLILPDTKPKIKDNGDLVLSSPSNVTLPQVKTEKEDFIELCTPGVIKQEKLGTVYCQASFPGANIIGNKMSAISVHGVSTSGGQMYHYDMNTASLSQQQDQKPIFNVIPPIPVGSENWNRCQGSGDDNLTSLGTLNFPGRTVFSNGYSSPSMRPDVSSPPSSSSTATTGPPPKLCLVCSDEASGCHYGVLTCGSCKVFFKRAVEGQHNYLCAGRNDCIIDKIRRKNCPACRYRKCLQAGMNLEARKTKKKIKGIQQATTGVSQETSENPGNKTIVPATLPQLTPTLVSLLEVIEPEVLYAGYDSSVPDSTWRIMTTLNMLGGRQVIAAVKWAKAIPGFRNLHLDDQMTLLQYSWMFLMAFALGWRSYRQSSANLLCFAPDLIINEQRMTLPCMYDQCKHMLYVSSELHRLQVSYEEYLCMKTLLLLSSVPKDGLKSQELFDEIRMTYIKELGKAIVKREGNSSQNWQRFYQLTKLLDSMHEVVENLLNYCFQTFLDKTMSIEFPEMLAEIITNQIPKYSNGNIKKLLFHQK

[5] = biological target: Cytochrome P450 2C9 (Homo sapiens) (UniProt P11712); test: qHTS Assay for Inhibitors and Substrates of Cytochrome P450 2C9 (AID 883); also: % is scaled to controls: 0 for no effect and ±100 for the full control effect; nearly all actives have a fitted effect of over 60% in size
Chain of Cytochrome P450 2C9 (Homo sapiens) (P11712 whole entry, looked up): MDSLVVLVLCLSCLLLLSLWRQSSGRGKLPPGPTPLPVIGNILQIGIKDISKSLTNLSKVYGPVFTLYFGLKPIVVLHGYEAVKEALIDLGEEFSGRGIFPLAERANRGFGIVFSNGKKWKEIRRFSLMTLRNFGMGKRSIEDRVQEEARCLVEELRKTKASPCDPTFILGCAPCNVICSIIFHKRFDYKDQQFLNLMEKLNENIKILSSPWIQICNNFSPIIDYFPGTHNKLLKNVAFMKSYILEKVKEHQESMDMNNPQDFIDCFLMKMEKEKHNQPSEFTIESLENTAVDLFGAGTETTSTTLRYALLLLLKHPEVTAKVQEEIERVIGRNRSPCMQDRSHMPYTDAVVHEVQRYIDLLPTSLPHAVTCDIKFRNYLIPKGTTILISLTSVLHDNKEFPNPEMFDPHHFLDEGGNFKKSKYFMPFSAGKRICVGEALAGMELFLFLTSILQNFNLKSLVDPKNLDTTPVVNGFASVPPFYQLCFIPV
Summary of the method: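 A luminogenic readout tracked human CYP2C9 (10nM) converting deoxyluciferin (100uM, at KM) in 25mM KPO4 during 60 min at 37C with regenerated NADPH. Values normalized to 57uM sulphaphenazole as complete inhibition.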

[6] = qHTS Assay for Identification of Small Molecule Agonists for Thrombopoietin (TPO) Signaling Pathway (AID 917); also: % is scaled to controls: 0 for no effect and ±100 for the full control effect
Summary of the method: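 First, Ba/F3 cells with human TPO receptor were held overnight without IL-3. Next, compounds and TPO (26 pM final) were added. After 24 hrs at 37 C, luciferase detection reagent was added and luminescence measured following 10 min at room temperature.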

[7] = biological target: Muscarinic acetylcholine receptor M1 (Rattus norvegicus) (UniProt P08482); test: qHTS Assay for Antagonists of Acetylcholine Muscarinic M1 Receptor: Kinetic Measurement of Intracellular Calcium Response (AID 943);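 also: Fluo-4 calcium signal as peak divided by basal fluorescence over 4 min; nearly all actives have a fitted effect of over 75% in size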
Chain of Muscarinic acetylcholine receptor M1 (Rattus norvegicus) (P08482 whole entry, looked up): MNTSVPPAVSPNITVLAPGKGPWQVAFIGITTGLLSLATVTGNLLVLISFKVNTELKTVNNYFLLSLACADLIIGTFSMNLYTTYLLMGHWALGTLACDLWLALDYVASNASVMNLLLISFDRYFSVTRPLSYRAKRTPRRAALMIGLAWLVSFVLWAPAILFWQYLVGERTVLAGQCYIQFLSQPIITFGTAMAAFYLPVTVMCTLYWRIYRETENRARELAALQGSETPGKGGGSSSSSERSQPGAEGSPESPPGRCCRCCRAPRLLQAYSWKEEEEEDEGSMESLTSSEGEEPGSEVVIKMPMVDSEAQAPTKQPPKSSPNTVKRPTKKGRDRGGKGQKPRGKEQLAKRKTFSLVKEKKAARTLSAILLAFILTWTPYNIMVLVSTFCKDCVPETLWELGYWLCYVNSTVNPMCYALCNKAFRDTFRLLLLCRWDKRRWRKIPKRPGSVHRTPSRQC
Summary of the method: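 Antagonism is measured as inhibition of the carbachol-evoked calcium rise in CHO cells transfected with rat M1. Cells are dye-loaded, exposed to compound for 10 min, then stimulated with 100 nM carbachol (EC80).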

[8] = biological target: Muscarinic acetylcholine receptor M1 (Rattus norvegicus) (UniProt P08482); test: qHTS Assay for Antagonists of Acetylcholine Muscarinic M1 Receptor: Measurement of IP-One Response (AID 944); also: nearly all actives have a fitted effect of over 75% in size
Summary of the method: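 Antagonist mode with rat M1 receptor transfected into CHO cells. Compound is added first for 10 min, carbachol at its EC80 follows for 30 min, and lysis reagents then allow TR-FRET detection of accumulated IP1.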

[9] = biological target: Pyruvate kinase (Leishmania mexicana) (UniProt Q27686); test: qHTS Validation Assay for Inhibitors of Leishmania Mexicana Pyruvate Kinase (AID 945);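 also: 0% = DMSO only neutral control wells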
Chain of Pyruvate kinase (Leishmania mexicana) (Q27686 2-499 E452W): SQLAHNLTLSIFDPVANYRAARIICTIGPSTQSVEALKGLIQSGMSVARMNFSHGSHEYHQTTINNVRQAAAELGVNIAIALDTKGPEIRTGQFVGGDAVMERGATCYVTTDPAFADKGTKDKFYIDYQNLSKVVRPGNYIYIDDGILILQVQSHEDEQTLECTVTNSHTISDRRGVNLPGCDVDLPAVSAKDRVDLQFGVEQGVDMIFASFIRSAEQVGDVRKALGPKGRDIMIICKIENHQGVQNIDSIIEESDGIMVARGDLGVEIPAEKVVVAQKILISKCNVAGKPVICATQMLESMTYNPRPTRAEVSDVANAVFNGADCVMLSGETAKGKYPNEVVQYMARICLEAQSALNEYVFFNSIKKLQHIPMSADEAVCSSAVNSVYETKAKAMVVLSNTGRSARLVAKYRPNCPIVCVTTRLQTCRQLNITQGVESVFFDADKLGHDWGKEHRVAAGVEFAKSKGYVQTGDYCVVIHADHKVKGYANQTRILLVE
Summary of the method: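 LmPYK E451W 0.2 nM; 0.5 mM PEP, 0.1 mM ADP, 7 mM MgCl2, 50 mM KCl, imidazole pH 7.2, 0.01% Tween 20, 0.05% BSA; 1 h RT; PKLight luminescence; DMSO-normalized.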

[10] = biological target: Pyruvate kinase PKM (Homo sapiens) (UniProt P14618); test: qHTS Assay for Activators of Human Muscle Pyruvate Kinase (AID 954; active = well fitted curve in the direction sought with a large enough effect, not every such curve was filed as active;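 also: 0% = uninhibited enzyme and -100% = no enzyme or full thiadiazolimine inhibition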)
Chain of Pyruvate kinase PKM (Homo sapiens) (P14618 whole entry, looked up): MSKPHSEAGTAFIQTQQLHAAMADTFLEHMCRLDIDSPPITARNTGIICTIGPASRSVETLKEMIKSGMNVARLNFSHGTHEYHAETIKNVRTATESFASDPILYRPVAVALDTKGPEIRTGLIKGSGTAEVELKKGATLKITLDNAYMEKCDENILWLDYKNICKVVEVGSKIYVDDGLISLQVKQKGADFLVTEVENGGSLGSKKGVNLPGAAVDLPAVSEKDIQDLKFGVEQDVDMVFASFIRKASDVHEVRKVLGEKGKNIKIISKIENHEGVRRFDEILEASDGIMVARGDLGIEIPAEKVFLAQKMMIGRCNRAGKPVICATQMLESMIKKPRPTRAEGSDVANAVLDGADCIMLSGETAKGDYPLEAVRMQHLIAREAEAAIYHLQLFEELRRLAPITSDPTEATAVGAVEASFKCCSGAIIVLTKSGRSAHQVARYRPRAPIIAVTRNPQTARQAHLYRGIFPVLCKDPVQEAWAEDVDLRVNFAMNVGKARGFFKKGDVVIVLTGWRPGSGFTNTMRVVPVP
Summary of the method: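 ATP production by PKM2 detected via luciferase luminescence after 1 h room-temperature reaction (0.1 nM enzyme, PEP at Km 0.5 mM, ADP 0.1 mM, pH 7.2 imidazole buffer). Inhibition scaled to no-enzyme control; activation referenced to 0.3 nM enzyme wells.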

[11] = biological target: Alpha-galactosidase (Coffea arabica) (UniProt Q42656); test: Counterscreen for Glucocerebrosidase Inhibitors: qHTS Assay for Coffee Bean alpha-Galactosidase at pH 4.5 (AID 957);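 also: plate controls were enzyme alone for no effect and no enzyme for full effect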
Chain of Alpha-galactosidase (Coffea arabica) (Q42656 whole entry, looked up): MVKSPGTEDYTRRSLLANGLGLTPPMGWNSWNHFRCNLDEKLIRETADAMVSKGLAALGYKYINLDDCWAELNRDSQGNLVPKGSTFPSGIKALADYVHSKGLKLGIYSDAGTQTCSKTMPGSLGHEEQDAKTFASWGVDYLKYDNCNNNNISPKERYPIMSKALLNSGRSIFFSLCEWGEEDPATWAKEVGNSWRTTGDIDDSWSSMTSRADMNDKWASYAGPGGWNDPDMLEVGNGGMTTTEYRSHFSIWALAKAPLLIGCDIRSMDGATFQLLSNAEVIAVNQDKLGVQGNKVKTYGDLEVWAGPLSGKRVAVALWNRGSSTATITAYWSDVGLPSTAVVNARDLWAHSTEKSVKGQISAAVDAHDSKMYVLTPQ
Summary of the method: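 Enzyme is added first (2 nM final), then compounds titrated from 0.7 nM to 77 uM, then 80 uM 4-methylumbelliferyl alpha-D-galactopyranoside; after 20 min at room temperature a pH 10 NaOH/glycine stop precedes fluorescence reading at 365/440 nm.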

[12] = biological target: Alpha-galactosidase A (Homo sapiens) (UniProt P06280); test: Counterscreen for Glucocerebrosidase Inhibitors: qHTS Assay for Human alpha-Galactosidase at pH 4.5 (AID 992); also: 0% is about no effect
Chain of Alpha-galactosidase A (Homo sapiens) (P06280 whole entry, looked up): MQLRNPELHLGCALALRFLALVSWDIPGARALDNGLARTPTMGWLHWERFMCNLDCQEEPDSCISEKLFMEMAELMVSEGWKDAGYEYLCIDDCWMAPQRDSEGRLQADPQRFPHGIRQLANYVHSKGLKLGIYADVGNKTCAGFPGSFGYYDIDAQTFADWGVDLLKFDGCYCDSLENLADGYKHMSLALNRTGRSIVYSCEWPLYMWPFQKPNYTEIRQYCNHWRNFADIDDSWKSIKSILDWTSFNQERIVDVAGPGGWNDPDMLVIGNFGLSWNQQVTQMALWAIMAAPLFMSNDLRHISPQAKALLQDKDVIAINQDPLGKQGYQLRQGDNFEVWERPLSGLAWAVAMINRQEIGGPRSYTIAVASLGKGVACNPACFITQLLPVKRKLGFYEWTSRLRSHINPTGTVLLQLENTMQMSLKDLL
Summary of the method: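 Fluorogenic 1536-well qHTS at pH 4.5 (citrate, Tween-20): 2 nM enzyme, 80 uM 4-MU-alpha-galactoside, 20 min room temperature, NaOH/glycine stop. Titration 0.7 nM to 77 uM, data normalized to no-enzyme and full-activity controls, Hill-fitted AC50.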

[13] = biological target: alpha-glucosidase (Oryza sativa, rice) (UniProt Q653V4); test: Counterscreen for Glucocerebrosidase Inhibitors: qHTS Assay for Rice alpha-Glucosidase at pH 5.0 (AID 997);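 also: 0% = full activity with enzyme and -100% = basal without enzyme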
Summary of the method: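 Endpoint fluorogenic assay at pH 5.0: compounds (0.7 nM to 77 uM) titrated against 4 nM rice enzyme and 400 uM 4-MU-alpha-glucoside for 20 min at room temperature; NaOH/glycine stop, read ex 365/em 440 nm, Hill-fitted AC50.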

[14] = biological target: Alpha-galactosidase (Coffea arabica) (UniProt Q42656); test: Counterscreen for Glucocerebrosidase Inhibitors: qHTS Assay for Coffee Bean alpha-Galactosidase at pH 5.9 (AID 998);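 also: plate controls were uninhibited enzyme for no effect and no-enzyme basal signal for full effect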
Summary of the method: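 In 50 mM citric acid pH 5.9 with 0.005% Tween-20, coffee bean enzyme hydrolyses 80 uM 4-MU alpha-D-galactopyranoside over 20 min at RT. Activity is normalized to controls; AC50 comes from Hill-modelled concentration-response data.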

[15] = Validation of Assay for Modulators of Lamin A Splicing (AID 1459; active = well fitted curve in the direction sought with a large enough effect in the signal ratio; the % refers to the signal ratio;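 also: cells exposed to compound for two days before reading; 0% is about no effect; ratio rise marks activators and ratio drop marks inhibitors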)
Summary of the method: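 S3 HeLa cells stably expressing a lamin A-EGFP splicing minigene and DsRed2 were seeded at 600 cells/well in Opti-MEM with 2% FBS, pin-dosed, and incubated 48 hrs at 37 °C, 5% CO2. Laser-scanning cytometry (488 nm) gave GFP/RFP total intensity ratio.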

[16] = biological target: DNA repair nuclease/redox regulator APEX1 (Homo sapiens) (UniProt P27695); test: qHTS Validation Assay for Inhibitors of the Human Apurinic/apyrimidinic Endonuclease 1 (APE1) (AID 1705;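 also: TAMRA fluorescence gain over two minutes as APE1 cuts a quenched THF abasic duplex; % is scaled to controls: 0 for no effect and ±100 for the full control effect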)
Chain of DNA repair nuclease/redox regulator APEX1 (Homo sapiens) (P27695 whole entry, looked up): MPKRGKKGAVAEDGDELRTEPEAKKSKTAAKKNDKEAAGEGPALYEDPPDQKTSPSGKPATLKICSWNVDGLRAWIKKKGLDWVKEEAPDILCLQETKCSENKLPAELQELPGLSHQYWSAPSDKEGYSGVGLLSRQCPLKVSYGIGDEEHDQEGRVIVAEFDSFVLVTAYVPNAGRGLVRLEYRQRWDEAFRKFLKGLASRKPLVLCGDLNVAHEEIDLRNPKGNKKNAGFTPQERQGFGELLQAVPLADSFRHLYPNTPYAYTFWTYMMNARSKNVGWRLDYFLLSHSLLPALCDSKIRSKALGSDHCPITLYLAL
Summary of the method: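 Human APE1 was preincubated with compound for 15 min at room temperature, then 50 nM (final) THF-abasic double-stranded DNA substrate bearing 5'-TAMRA and 3'-BHQ-2 was added. Incision-driven fluorescence rise (ex 525/em 598 nm) was read kinetically.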

[17] = Counterscreen for APE1 Inhibitors: Fluorescent Dye Displacement Validation Assay (AID 1707);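 also: plate controls were ThO with dsDNA and no compound for no effect and ThO without dsDNA for full effect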
Summary of the method: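 Counterscreen flags promiscuous DNA binders: compounds displacing ThO from duplex DNA (abasic THF site, 50 nM) reduce 540 nm emission (480 nm excitation). ThO 250 nM final; Tris-HCl pH 7.5 with NaCl, MgCl2 and Tween-20.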

[18] = biological target: Endonuclease 4 (Escherichia coli (strain K12)) (UniProt P0A6C1); test: Counterscreen for APE1 Inhibitors: qHTS Validation Assay for Inhibitors of Endonuclease IV (AID 1708); also: % is scaled to controls: 0 for no effect and ±100 for the full control effect
Summary of the method: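 Enzyme (2 nM) + compound, 15 min RT; add 50 nM TAMRA/BHQ-2 THF-site dsDNA; kinetic read ex525/em598, 3 reads/60 s; activity = read 3 − read 1. Buffer Tris pH 7.5, 50 mM NaCl, 2 mM MgCl2, DTT, Tween-20.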

COc1ccc2[nH]cc(CCN(C)C)c2c1
active: Potency [2] 15.8 µM
inactive: outcome [1] | activity change, negative = inhibition ([3]; at 17.2 µM (top of the series)) -12.1% | activity change, negative = inhibition ([3]; at 38 µM (top of the series)) -5.37% | Potency [4] > 46 µM and > 20.6 µM | Potency [5] | outcome [6] | Potency [7] | Potency [8] | outcome [9] | outcome [10] | outcome [11] | outcome [12] | outcome [13] | outcome [14] | outcome [15] | Potency [16] | Potency [17] | outcome [18]

Source: PubChem BioAssay (NCATS)
